PubChem BioAssay AID1851 (National Center for Advancing Translational Sciences (NCATS), 2009)
The whole screen tested about 16,000 compounds, of which about 5,800 (36%) were called active. Inconclusive results (about 23%) are left out. This is one part of the list. A number with no mark means an inactive call. Calls follow the shape of the dose curve; as a rule, active = well fitted curve in the direction sought with a large enough effect; inconclusive = small, poorly fitted or top-dose-only effect, or effect the other way; inactive = no such curve, though single readings can be large or run the other way.

molecular target: Cytochrome P450 2C19 (Homo sapiens) (UniProt P33261); experiment: Cytochrome panel assay with activity outcomes; settings: recombinant CYP, pro-luciferin dealkylation, luminescence, p450-cyp2c19; series mostly up to 57.1 µM; activity, negative = inhibition: at the top concentration
Sequence (P33261 whole entry, looked up): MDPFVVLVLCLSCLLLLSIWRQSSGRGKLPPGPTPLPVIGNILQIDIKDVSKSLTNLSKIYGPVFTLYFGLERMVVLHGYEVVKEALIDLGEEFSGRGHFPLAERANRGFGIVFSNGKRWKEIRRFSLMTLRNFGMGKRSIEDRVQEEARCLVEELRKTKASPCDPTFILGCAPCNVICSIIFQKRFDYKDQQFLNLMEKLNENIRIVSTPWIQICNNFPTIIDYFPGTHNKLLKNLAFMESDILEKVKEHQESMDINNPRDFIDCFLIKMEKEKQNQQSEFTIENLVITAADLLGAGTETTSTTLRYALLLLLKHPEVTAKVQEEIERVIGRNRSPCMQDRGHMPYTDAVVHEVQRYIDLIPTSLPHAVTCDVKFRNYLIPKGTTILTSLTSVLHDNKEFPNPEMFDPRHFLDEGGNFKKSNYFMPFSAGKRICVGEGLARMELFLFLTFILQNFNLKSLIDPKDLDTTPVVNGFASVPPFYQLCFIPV
% is scaled to controls: 0 for no effect and ±100 for the full control effect.

**Q.** With CC(C)NC(=O)N1CC[C@@]2(CCCN(C(=O)c3cccn3C)C2)C1 as the molecule, how does the “activity, negative = inhibition” value read?
**A.** 23%

**Q.** Which AC50 does the source give for CC1(C)OC(=O)C(=CNCC(O)c2ccccc2)C(=O)O1 (centres undefined) here?
**A.** 11.2 µM (active)

**Q.** For CN(C)CCCn1c2ccccc2c2cnccc21, which activity, negative = inhibition is on record?
**A.** 26.7% [at 11.4 µM]

**Q.** Which AC50 does the source give for Cc1ccc(C(=O)N2CCN(c3ccc(C(F)(F)F)cn3)CC2)cc1 here?
**A.** 25.1 µM (active)

**Q.** How did the AC50 turn out when S=C(NCCSCc1ccc(Cl)cc1Cl)Nc1ccccc1 was run?
**A.** 1.12 µM (active)

**Q.** How did the AC50 turn out when Cc1ccc(NC(=O)c2c(C(F)(F)F)nn(C)c2SCc2cccc(C(F)(F)F)c2)cc1C was run?
**A.** 0.562 µM (active)

**Q.** With CN1CCN(c2ncncc2-c2ccccc2C(F)(F)F)CC1 as the molecule, how does the AC50 read?
**A.** 15.8 µM (active)

**Q.** For O=c1nc2ccccc2c2n1C[C@H](CN1CCN(c3ccccc3)CC1)N2, which “activity, negative = inhibition” value is on record?
**A.** -14.1%

**Q.** Which activity, negative = inhibition does the source give for NCCCc1c(-c2ccccc2)nc(N)[nH]c1=O here?
**A.** -12.9% [at 11.4 µM]

**Q.** With CSc1nsc(SC)c1NC(=O)OCc1ccccc1 as the molecule, how does the AC50 read?
**A.** 0.708 µM (active)

**Q.** O=C(O)CC/C=C\C[C@@H]1CO[C@H](c2ccccc2Cl)O[C@@H]1c1ccccc1O was tested. Which “activity, negative = inhibition” value did it give?
**A.** -44.4%

**Q.** Cc1n[nH]c(=O)n1-c1cccc(C(F)(F)F)c1 was tested. Which “activity, negative = inhibition” value did it give?
**A.** -22%

**Q.** How did the activity, negative = inhibition turn out when OCCNc1ncnc2nc[nH]c12 was run?
**A.** 10.2% [at 11.4 µM]

**Q.** CC[C@@H](CS(=O)(=O)O)[N+](=O)[O-] was tested. Which activity, negative = inhibition did it give?
**A.** 45% [at 11.4 µM]

**Q.** With Cc1ccc(COc2coc(CO)cc2=O)cc1 as the molecule, how does the AC50 read?
**A.** 14.1 µM (active)

**Q.** Which AC50 does the source give for COc1cccc(-c2nc(N(C)Cc3ccco3)c3ccccc3n2)c1 here?
**A.** 20 µM (active)

**Q.** Which AC50 does the source give for CCC(C)C(NC(=O)OCc1ccccc1)C(=O)OCN1C(=O)c2ccccc2C1=O (centres undefined) here?
**A.** 3.16 µM (active)

**Q.** With COc1ccccc1CN1CC[C@@]2(CCCN(C(=O)c3ccco3)C2)C1 as the molecule, how does the “activity, negative = inhibition” value read?
**A.** -12.6%

**Q.** O=S1(=O)[C@H]([C@H]2CC3c4ccccc4C2c2ccccc23)[C@@H](N2CCCCC2)[C@@H]1c1ccccc1 was tested. Which AC50 did it give?
**A.** 2.51 µM (active)

**Q.** Cc1nn(-c2ccccc2)c2c1C(c1ccc(O)c(O)c1)N1C(=N2)C(Nc2ccccc2)=Nc2ccccc21 (centres undefined) was tested. Which AC50 did it give?
**A.** 3.16 µM (active)

**Q.** COCCNC(=O)c1cn(Cc2c(F)cccc2Cl)nn1 was tested. Which AC50 did it give?
**A.** 14.1 µM (active)

**Q.** For CC(=O)NCCc1c[nH]c2ccc(O)cc12, which “activity, negative = inhibition” value is on record?
**A.** -18.6%

**Q.** Which “activity, negative = inhibition” value does the source give for O=C(c1cc(C(F)(F)F)cc(C(F)(F)F)c1)N1CCC[C@@]2(CCN(Cc3ccccc3)C2)C1 here?
**A.** -36%

**Q.** How did the “activity, negative = inhibition” value turn out when c1ccc(-c2cccc(N3CC4(CCNCC4)C3)c2)cc1 was run?
**A.** -26.2%

**Q.** Which AC50 does the source give for Cn1cc(-c2nc3cnc(N4CCNCC4)nc3n(Cc3ccc(F)cc3)c2=O)c2ccccc21 here?
**A.** 7.94 µM (active)

**Q.** For Clc1cccc(CSc2nnc(-c3sccc3-n3cccc3)o2)c1, which AC50 is on record?
**A.** 1.58 µM (active)
